Assay results: PubChem BioAssay
Records with an inconclusive call do not appear. Active and inactive are the calls of the source.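 Rule for the calls, unless noted: active = growth inhibition above 25% in both replicates, a cutoff set 3 SD above the mean; inconclusive = above 25% in only one replicate; inactive = the rest.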

Experiments:
[1] = reducers of endogenous Her2 protein level, primary screen, SKBR3 breast tumor cells, AlphaScreen, ATP viability (AID 461;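 active = Her2 level under about 52% in both replicate screens, with viability over 70% of control, limit read from the data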;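 for Her2 level: lower value means less Her2 protein in the cells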;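 for viability: percent of carrier control wells set as 100% viability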); conditions: 18-24 h, measured here: SKBR3 viability, ATP luminescence, at 10 µM
[2] = target: Receptor tyrosine-protein kinase erbB-2 (Homo sapiens) (UniProt P04626); test: as above; conditions: 18-24 h, at 10 µM, stronger effect = lower value
Receptor tyrosine-protein kinase erbB-2 (Homo sapiens), sequence (P04626 whole entry, looked up): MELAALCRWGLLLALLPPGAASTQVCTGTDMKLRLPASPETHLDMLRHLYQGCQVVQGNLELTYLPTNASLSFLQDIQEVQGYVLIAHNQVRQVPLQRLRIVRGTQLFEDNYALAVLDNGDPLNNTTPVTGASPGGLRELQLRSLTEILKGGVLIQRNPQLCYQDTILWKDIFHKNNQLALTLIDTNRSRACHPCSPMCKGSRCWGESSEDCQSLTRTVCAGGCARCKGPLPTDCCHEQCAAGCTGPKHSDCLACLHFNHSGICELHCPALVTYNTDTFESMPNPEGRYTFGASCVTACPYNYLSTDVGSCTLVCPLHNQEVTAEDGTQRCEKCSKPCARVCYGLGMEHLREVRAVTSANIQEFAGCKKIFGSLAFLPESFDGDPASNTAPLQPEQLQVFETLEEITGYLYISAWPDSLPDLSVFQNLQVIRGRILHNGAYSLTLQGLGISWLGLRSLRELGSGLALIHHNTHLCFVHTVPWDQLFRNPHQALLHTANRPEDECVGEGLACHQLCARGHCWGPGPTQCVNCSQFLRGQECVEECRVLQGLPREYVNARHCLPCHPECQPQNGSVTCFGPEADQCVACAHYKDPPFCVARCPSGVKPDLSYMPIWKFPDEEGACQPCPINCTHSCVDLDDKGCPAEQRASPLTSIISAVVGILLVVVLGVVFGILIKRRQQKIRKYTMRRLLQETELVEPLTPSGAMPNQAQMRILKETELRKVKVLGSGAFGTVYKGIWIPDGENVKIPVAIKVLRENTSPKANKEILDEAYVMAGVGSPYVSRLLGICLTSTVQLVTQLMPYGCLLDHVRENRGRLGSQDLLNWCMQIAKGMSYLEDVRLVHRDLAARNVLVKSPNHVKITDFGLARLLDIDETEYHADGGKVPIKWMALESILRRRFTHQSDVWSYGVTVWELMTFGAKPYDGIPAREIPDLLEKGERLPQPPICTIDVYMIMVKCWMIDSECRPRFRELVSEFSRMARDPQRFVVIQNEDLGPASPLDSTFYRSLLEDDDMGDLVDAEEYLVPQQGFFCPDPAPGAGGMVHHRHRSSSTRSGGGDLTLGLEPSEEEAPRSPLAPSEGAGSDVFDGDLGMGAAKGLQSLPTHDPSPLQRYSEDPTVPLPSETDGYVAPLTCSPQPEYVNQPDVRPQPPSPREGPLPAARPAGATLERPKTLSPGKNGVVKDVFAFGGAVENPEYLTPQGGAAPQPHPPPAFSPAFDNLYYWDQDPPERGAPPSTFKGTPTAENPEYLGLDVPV

[3] = SK-BR-3 cell growth inhibitors, pilot screen, 24 h, human (AID 572;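 active = viability at or below 10% of carrier control in both of two separate runs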;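 note: compound exposure lasted between 18 and 24 h rather than exactly 24 h; 100% = carrier-treated control wells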); conditions: SK-BR-3 viability, CellTiter-Glo luminescence, at 10 µM, stronger effect = lower value
[4] = HUVEC growth inhibition – cell-based, human, primary screen (AID 575;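 active = viability at or below 30% in both replicate assays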;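 note: 100% = median of untreated cell wells with 0.1% DMSO on each plate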); conditions: HUVEC proliferation, CellTiter-Glo luminescence, 72 h; at 10 µM; stronger effect = lower value
[5] = growth inhibitors of H69AR lung tumor, primary screen, human, duplicate replicates (AID 580;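 active = viability at or under a set limit in both replicates, limit being median viability minus 3 SD, cut at about 48% in these data, passing the limit was not always enough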;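 note: 100% = mean luminescence of untreated wells and 0% = no signal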); conditions: H69AR lung tumor cells viability, ATP luminescence, 72 h; at 10 µM; stronger effect = lower value
[6] = reversal of MRP1-mediated doxorubicin resistance, pilot screen, H69AR cells, doxorubicin co-treatment (AID 601;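 active = viability loss from added drug above about 55%, and viability with drug at most 40%, in both replicates, limit read from the data, passing the limit was not always enough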); conditions: CellTiter-Glo, 72 h, at 10 µM; for differential viability (reversal): stronger effect = higher value
[7] = 384-well plate pilot, post-Golgi transport modulator project, inhibition of yeast transport mutant growth (AID 636; in the data active = inhibition above about 31%); conditions: absorbance 615 nm, about 18 h, stronger effect = higher value
[8] = growth suppression of yeast trafficking mutant, preliminary HTS, modulators of trafficking downstream of Golgi apparatus project, 1536-format plate, OD 615 nm (AID 637; in the data active = inhibition above about 30%); conditions: yeast transport mutant growth, absorbance 615 nm, 18 h; stronger effect = higher value
[9] = OD615 S. cerevisiae growth inhibition, permissive medium, pilot counter-assay, permissive growth control for S. cerevisiae lifespan shortening project (AID 705); conditions: OD615, 24 h, at 10 µM, stronger effect = higher value
[10] = Restrictive medium S. cerevisiae growth inhibition, OD615, pilot screen of yeast lifespan reduction project, restrictive growth control (AID 706;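 active = growth inhibition above a set limit, 3 SD over mean compound inhibition, in both replicates, cut at about 43% in these data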;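 note: modified DeaD lifespan yeast strain shifted to restrictive glucose medium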); conditions: OD615, 48 h, at 10 µM, stronger effect = higher value
[11] = viability gain of MRP-1-high H69AR cells under doxorubicin, pilot screen, MRP-1 activator project, CellTiter-Glo, duplicate (AID 807;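 active = viability increase at or above a cutoff of the median across tested compounds plus 3 SD, cut at about 8.5% in these data, passing the limit was not always enough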;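 note: compound pretreatment 18-22 h then 72 h combined with doxorubicin; 0% = doxorubicin alone and 100% = vehicle without doxorubicin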); conditions: H69AR viability with doxorubicin, CellTiter-Glo luminescence; at 10 µM; stronger effect = higher value
[12] = growth suppression of beta-catenin knockout HCT116, pilot screen, human colon tumor cells (AID 823;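 active = cell viability at or below a set limit in both duplicate runs, the limit being the all-compound median minus 4 SD, cut at about 23% in these data, passing the limit was not always enough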;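 note: 0% = wells killed by 20 µM Hyamine and 100% = untreated DMSO cell wells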); conditions: CellTiter-Glo, 60 h, at 10 µM, stronger effect = lower value
[13] = growth suppression of PTEN-deleted HCT116, pilot screen, cell-based, HCT116 clonal line, CellTiter-Glo (AID 824;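 active = viability at or below 27.92% in each of two runs, the all-compound median minus 4 SD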;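 note: 0% = 20 µM Hyamine control and 100% = vehicle cell control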); conditions: 60 h, at 10 µM, stronger effect = lower value
[14] = inhibitors of the yeast RAM network, pilot screen, dse1pr::URA3 reporter, 5-FOA selection (AID 869;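 active = inhibition over a set limit, the all-compound mean plus 3 SD, in both replicate runs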;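 note: 0% = DMSO wells with no growth and 100% = 10 µM 1-NA-PP1 with full growth; RAM network block rescues cells from 5-FOA so hits raise OD615 growth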); conditions: S. cerevisiae dse1pr::URA3 5-FOA growth, OD615, 2 d; at 10 µM; stronger effect = higher value; strain carries analog-sensitive mutant Cbk1 kinase
[15] = RAM signaling pathway blockade in yeast – S. cerevisiae, Pdr1DBD-CYC8 efflux-inhibited sensitized strain, primary screen (AID 1298;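 active = RAM network inhibition above 8.4% in each of two replicates, 3 SD over the compound average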;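 note: 0% = DMSO untreated cells without growth and 100% = 10 µM 1-NA-PP1 full growth; higher means more yeast growth rescued from 5-FOA killing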); conditions: S. cerevisiae cbk1-as DSE1-URA3 strain, 5-FOA growth OD615, 2 d; at 50 µM; stronger effect = higher value
[16] = H69AR cells + 2 uM doxorubicin, measured here: viability with 2 uM doxorubicin, stronger effect = lower value
[17] = H69AR cells, compound alone cytotoxicity

Row | SMILES | viability [1] [%] | Her2 level [2] | viability [3] | viability [4] | viability [5] | differential viability (reversal) ([6]; H69AR cells + 2 uM doxorubicin) | viability [6, 16] [%] | viability [6, 17] [%] | inhibition [7] | inhibition [8] | growth inhibition [9] | growth inhibition [10] | viability increase [11] | viability [12] | viability [13] | inhibition [14] | RAM network inhibition [15]
1 | Cc1cccc(-n2ncc3c(NCCCO)ncnc32)c1 | 95.5 | 118% (inactive) | 95.5% (inactive) | 86.4% (inactive) | 88.3% (inactive) | 7.59% (inactive) | 80.7 | 88.3 | 2.4% (inactive) | -2.5% (inactive) | -12.1% (inactive) | -8.93% (inactive) | 0.27% (inactive) | 112% (inactive) | 104% (inactive) | 0.64% (inactive) | -0.67% (inactive)
2 | COc1cccc(C2CC(=O)Nc3cc4c(cc32)OCCO4)c1OC(C)C (stereo not drawn) | 99 | 88.5% (inactive) | 99% (inactive) | 84.6% (inactive) | 41.2% (active) | -29.5% (inactive) | 70.7 | 41.2 | -1.2% (inactive) | -3.61% (inactive) | -3.68% (inactive) | 0.265% (inactive) | -4.91% (inactive) | 65.7% (inactive) | 65% (inactive) | 0.76% (inactive) | 2.97% (inactive)
3 | CCSc1nc(O)c(CC)c(=O)n1C(C)CC (stereo not drawn) | 104 | 128% (inactive) | 104% (inactive) | 97.9% (inactive) | 108% (inactive) | 14.9% (inactive) | 93.2 | 108 | -6% (inactive) | -0.48% (inactive) | -9.35% (inactive) | -3.4% (inactive) | -0.54% (inactive) | 98.6% (inactive) | 93.7% (inactive) | -0.63% (inactive) | 11.3% (inactive)
4 | O=C(Nc1cnn(Cc2ccc(Cl)cc2Cl)c1)c1noc2c1CCCC2 | 94.5 | 91.5% (inactive) | 94.5% (inactive) | 71.8% (inactive) | 88.2% (inactive) | 2.57% (inactive) | 85.6 | 88.2 | -0.13% (inactive) | -3.17% (inactive) | 2.94% (inactive) | -1.65% (inactive) | -0.32% (inactive) | 94.7% (inactive) | 82.7% (inactive) | 0.895% (inactive) | 4.07% (inactive)
5 | COC(=O)c1ccc(-n2nnnc2SCc2nn[nH]n2)cc1 | 77 | 135% (inactive) | 77% (inactive) | 107% (inactive) | 114% (inactive) | 21.8% (inactive) | 91.7 | 114 | 3.21% (inactive) | -5.5% (inactive) | -0.675% (inactive) | 25.4% (inactive) | 0.27% (inactive) | 106% (inactive) | 100% (inactive) | 0.965% (inactive) | -1.09% (inactive)
6 | CC1CCCN(S(=O)(=O)c2coc(C(N)=O)c2)C1 (stereo not drawn) | 87.5 | 119% (inactive) | 87.5% (inactive) | 82.6% (inactive) | 94.6% (inactive) | -23.4% (inactive) | 118 | 94.6 | -0.51% (inactive) | 1% (inactive) | -19.2% (inactive) | -4.31% (inactive) | -0.1% (inactive) | 108% (inactive) | 99.5% (inactive) | 1.33% (inactive) | 2.99% (inactive)
7 | CCn1c(C(=O)N2CCC(C(=O)N3CCN(c4ccccn4)CC3)CC2)cc2sccc21 | 95 | 108% (inactive) | 95% (inactive) | 93.4% (inactive) | 87.1% (inactive) | 32.9% (inactive) | 54.2 | 87.1 | -2.8% (inactive) | -3.5% (inactive) | -11.8% (inactive) | -12.2% (inactive) | -3.83% (inactive) | 78.3% (inactive) | 78.2% (inactive) | 0.93% (inactive) | 1.16% (inactive)
8 | CCc1cccc(NC(=O)CCc2nc(-c3cccs3)no2)c1 | 108 | 107% (inactive) | 108% (inactive) | 95.4% (inactive) | 101% (inactive) | 15.6% (inactive) | 85.1 | 101 | -3.47% (inactive) | -0.98% (inactive) | -1.88% (inactive) | -1.74% (inactive) | -1.34% (inactive) | 95.6% (inactive) | 97.6% (inactive) | 0.515% (inactive) | -1.4% (inactive)
9 | COc1cccc(NC(=O)CSc2nnc(Cc3cccn3C)n2-c2ccc(F)cc2)c1 | 94.5 | 115% (inactive) | 94.5% (inactive) | 85.7% (inactive) | 78.2% (inactive) | -8.06% (inactive) | 86.2 | 78.2 | -7.73% (inactive) | -8% (inactive) | 0.385% (inactive) | 13.1% (inactive) | -4.32% (inactive) | 88.9% (inactive) | 90.1% (inactive) | 1.09% (inactive) | 6.98% (inactive)
10 | Nc1[nH]nc2nc(N3CCCC3)nc(-c3ccccc3)c12 | 113 | 97.5% (inactive) | 113% (inactive) | 92% (inactive) | 95.6% (inactive) | 7% (inactive) | 88.6 | 95.6 | -6.27% (inactive) | 2.1% (inactive) | -6.15% (inactive) | -9.01% (inactive) | -4.09% (inactive) | 99% (inactive) | 90.9% (inactive) | 0.285% (inactive) | -0.16% (inactive)
11 | CCOc1ccc(S(=O)(=O)N2CCN(c3ccc(C)cc3C)CC2)cc1 | 98.5 | 114% (inactive) | 98.5% (inactive) | 90.1% (inactive) | 90.1% (inactive) | -14.9% (inactive) | 105 | 90.1 | -5.07% (inactive) | -4.67% (inactive) | 7.69% (inactive) | 5.65% (inactive) | -0.07% (inactive) | 65.6% (inactive) | 83.5% (inactive) | 2.64% (inactive) | 6.67% (inactive)
12 | COc1ccc(C(=O)NCc2nc3ccccc3[nH]2)cc1OC | 110 | 115% (inactive) | 110% (inactive) | 101% (inactive) | 107% (inactive) | 16.6% (inactive) | 90.2 | 107 | -3.6% (inactive) | -6.67% (inactive) | -9.82% (inactive) | -15% (inactive) | 0.84% (inactive) | 102% (inactive) | 98.2% (inactive) | 2.96% (inactive) | 6.63% (inactive)
13 | CCN(CC)C(=O)C1CCCc2c1[nH]c1ccc(Cl)cc21 (stereo not drawn) | 102 | 91% (inactive) | 102% (inactive) | 67.1% (inactive) | 76.6% (inactive) | 5.98% (inactive) | 70.6 | 76.6 | 8.13% (inactive) | 44% (active) | -16% (inactive) | -4.67% (inactive) | -4.93% (inactive) | 66.5% (inactive) | 60.8% (inactive) | 0.455% (inactive) | 1.57% (inactive)
14 | CCN(CC)C(=O)Oc1ccc(NC(C)=O)cc1 | 88.5 | 108% (inactive) | 88.5% (inactive) | 97.4% (inactive) | 93.6% (inactive) | -0.975% (inactive) | 94.6 | 93.6 | 0.91% (inactive) | -6.33% (inactive) | -4.01% (inactive) | -12% (inactive) | -0.49% (inactive) | 105% (inactive) | 108% (inactive) | 1.06% (inactive) | 1.82% (inactive)
15 | Cc1nc2ccccn2c1/C(O)=C1\C(=O)C(=O)N(CCCN(C)C)C1c1ccc(F)cc1 (stereo not drawn) | 89 | 91% (inactive) | 89% (inactive) | 94.4% (inactive) | 90.8% (inactive) | -13.7% (inactive) | 105 | 90.8 | 0.4% (inactive) | 3.11% (inactive) | -6.91% (inactive) | -14% (inactive) | -2.7% (inactive) | 104% (inactive) | 88.1% (inactive) | 0.255% (inactive) | -2.2% (inactive)
16 | CC(C)CCN(C)C1CCN(S(=O)(=O)c2ccc(F)cc2)CC1 | 87 | 104% (inactive) | 87% (inactive) | 107% (inactive) | 81% (inactive) | -10.5% (inactive) | 91.6 | 81 | -1.87% (inactive) | -4.33% (inactive) | -7.46% (inactive) | 10.4% (inactive) | -2.68% (inactive) | 97.6% (inactive) | 98.5% (inactive) | 0.875% (inactive) | 4.65% (inactive)
17 | COc1ccc(CN2C(=O)CN=C2Nc2ccc(C)cc2C)cc1 | 85 | 91% (inactive) | 85% (inactive) | 103% (inactive) | 84.9% (inactive) | 7.04% (inactive) | 77.8 | 84.9 | -3.82% (inactive) | -0.73% (inactive) | -7.07% (inactive) | -12.2% (inactive) | -1.49% (inactive) | 101% (inactive) | 89.4% (inactive) | 3.82% (inactive) | 5.11% (inactive)
18 | CCOC(=O)c1ccc(N2Cc3cc(C)c(C)cc3C2)cc1O | 95.5 | 95.5% (inactive) | 95.5% (inactive) | 108% (inactive) | 97.3% (inactive) | 4.4% (inactive) | 92.9 | 97.3 | 4.27% (inactive) | 10.3% (inactive) | -10.9% (inactive) | -7.42% (inactive) | 2.66% (inactive) | 107% (inactive) | 93.8% (inactive) | 0.285% (inactive) | 1.88% (inactive)
19 | COc1cc(NC(=O)C2CCCN2S(=O)(=O)c2cccc3cccnc23)cc(OC)c1OC (stereo not drawn) | 72 | 81% (inactive) | 72% (inactive) | 87.6% (inactive) | 82.2% (inactive) | -6.16% (inactive) | 88.3 | 82.2 | -1.67% (inactive) | 1.5% (inactive) | 0.6% (inactive) | -10.7% (inactive) | -5.34% (inactive) | 79.4% (inactive) | 79.4% (inactive) | 0.905% (inactive) | 2.32% (inactive)
